Experiment [1] addresses Lysosomal acid glucosylceramidase (Homo sapiens) (UniProt P04062). Briefly: Glucocerebrosidase-p2 (AID 348; in the data active = potency below about 10 µM; also: potency is read from the fitted curve at half-maximal effect). Particulars: purified GBA, blue fluorogenic substrate, 40 min. An outline of the steps: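 Normal human glucocerebrosidase (0.2 nM) with blue fluorogenic substrate (80 uM final) in citrate/phosphate pH 5.9 with 10mM sodium taurocholate, 0.01% tween-20; 40 min RT, NaOH/glycine stop; fluorescence Ex 365/Em 440; AC50 from a titration from 0.6 nM upwards.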

Experiment [2] in a line: AP1 Signaling Pathway (AID 357; active = well fitted curve in either direction with a large enough effect, not every such curve was filed as active;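 also: ME-180 reporter cells stimulated with EGF at its EC50 level; % is scaled to controls: 0 for no effect and ±100 for the full control effect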). Particulars: ME-180 AP-1-bla reporter, EGF-induced, beta-lactamase ratio, 5 h; at 7.69 µM (top of the series) unless noted. An outline of the steps:
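Beta-lactamase reporter under AP-1 response element, ME-180 background. Stimulus: EC50 EGF. Compound exposure 5 h, 37 °C. Detection: CCF4, 2.5 h RT, 460/530 nm. Values: AC50 from titration.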

The target of experiment [3] is Cytochrome P450 1A2 (Homo sapiens) (UniProt P05177). Briefly: p450-cyp1a2 (AID 410; calls by dose curve; also: potency is read from the fitted curve at half-maximal effect). The note with it: recombinant CYP1A2, luciferin-ME demethylation, luminescence; series mostly up to 57 µM. An outline of the steps: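 20nM CYP1A2, 100uM Luciferin-ME (=Km), 100mM KPO4; cpd 10 min RT; +NADPH regen, 60 min RT; stop/detect 20 min; luminescence. Normalized to furafylline 57 uM = full inhibition.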

Experiment [4] in a line: NFAT Signaling Pathway (AID 444; active = well fitted curve in either direction with a large enough effect, not every such curve was filed as active;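 also: carbachol stimulus at about its EC50 of 1 µM final; % is scaled to controls: 0 for no effect and ±100 for the full control effect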). The note with it: Jurkat NFAT-bla M1, carbachol, beta-lactamase ratio, 5 h; at 7.69 µM (top of the series) unless noted. The method, boiled down: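 Jurkat cells carrying an NFAT-driven β-lactamase reporter and co-transfected muscarinic M1 receptor were treated with compound plus carbachol (1 uM final, an EC50 level) for 5 h at 37 °C. CCF4 loading followed for 1 h at RT; 460/530 nm ratio gave %activity.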

A short description of experiment [5]: Stat Signaling Pathway (AID 446; active = well fitted curve in either direction with a large enough effect, not every such curve was filed as active;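 also: ME-180 cervical cancer cells given 40 pM IL-6 alongside compound; SIE-controlled beta-lactamase reporter measured as 460/530 nm FRET emission ratio; % is scaled to controls: 0 for no effect and ±100 for the full control effect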). Particulars: ME-180 (cervical carcinoma) SIE beta-lactamase reporter, IL-6 stimulated, 5 h; at 7.69 µM (top of the series) unless noted. An outline of the steps:
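Normalization used AC90 stimulation (300 pM IL-6) and AC90 inhibition (125 nM pan-JAK inhibitor at 40 pM IL-6). The underlying signal is SIE-driven beta-lactamase in ME-180 cells after 5 h IL-6 exposure with compound.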

Experiment [6] has as its target Glucocorticoid receptor (Homo sapiens) (UniProt P04150). The experiment can be described thus: GR-GFP Redistribution (AID 450;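 active = compounds whose dose series gives a full or clear partial fitted curve of increased nuclear translocation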; also: potency is read from the fitted curve at half-maximal effect). The note with it: U2OS GR-GFP nuclear translocation, laser cytometry, 2 h.
The target is the same in experiment [7]. The experiment can be described thus: GR-EFC Redistribution (AID 451; calls by dose curve; also: potency is read from the fitted curve at half-maximal effect). The note with it: CHO-K1 GR-EFC translocation, beta-gal luminescence, 2 h. The method, boiled down: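 CHO-K1 cells stably expressing nuclear-localized β-gal enzyme acceptor and GR fused C-terminally to the enzyme donor fragment; ligand-driven nuclear translocation restores β-gal by complementation. Compounds titrated up to 46 uM final, 2 h at 37 °C; luminescence read.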

For experiment [8], the target named is Mitogen-activated protein kinase 10 (Mus musculus) (UniProt Q61831). Briefly: JNK3 AlphaScreen Assay (AID 530; active = well fitted curve in either direction with a large enough effect, not every such curve was filed as active;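 also: kinase came from lysate of stimulated human HepG2 cells; signal reports phosphorylation of biotinylated GST-cJun 1-79 at Ser73 with 10 µM ATP; % is scaled to controls: 0 for no effect and ±100 for the full control effect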). The note with it: JNK3 lysate, c-Jun phosphorylation; series mostly up to 57.1 µM. The method, boiled down:
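Biotinylated GST-cJun(1-79) served as substrate for JNK3 in HepG2 lysates stimulated with IL-1beta and TNF-alpha. ATP was 10 uM final, pH 7.6. Ser73 phosphorylation was quantified by AlphaScreen (680 nm excitation).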
In general terms: Alpha assays give light when donor and acceptor beads are brought close together.

For experiment [9], the target named is 3',5'-cyclic-AMP phosphodiesterase 4B (Homo sapiens) (UniProt Q07343). The experiment can be described thus: qHTS Assay for Inhibitors of PDE-IV (AID 607; active = well fitted activation curve with a large enough effect in the main read-out, with a control signal flat, not every such curve was filed as active; also: potency is read from the fitted curve at half-maximal effect). Particulars: HEK293 ACTOne CNG channel cells, membrane potential fluorescence; series mostly up to 22.9 µM. The method, boiled down: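 HEK293 ACTOne cells with CNG channel (1000/well), endogenous PDE4; membrane potential dye, compounds up to 22.9 uM final. Fluorescence Ex 535/Em 590; RO 20-1724 (100 uM final) as reference.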
In general terms: Quantitative high-throughput screening tests each substance at several concentrations.

Experiment [10] addresses Cytochrome P450 3A4 (Homo sapiens) (UniProt P08684). Briefly: qHTS Assay for Activators of Cytochrome P450 3A4 (AID 885). Also: nearly all actives have a fitted effect of over 65% in size. Particulars: recombinant CYP3A4, Luciferin-PPXE luminescence, 60 min; series mostly up to 57.1 µM. The method, boiled down: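 Human CYP3A4 dealkylates Luciferin-PPXE to luciferin, which luciferase detection converts to light. Substrate was at its KM (25uM), buffer 200mM KPO4, reaction 60 min at RT.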

In experiment [11] the target is Dual specificity protein kinase CLK4 (Homo sapiens) (UniProt Q9HAZ1). The experiment can be described thus: qHTS Assay for Inhibitors of CDC-like Kinase 4 (Kinase-Glo Assay) (AID 1770). Also: nearly all actives have a fitted effect of over 65% in size. Also: potency is read from the fitted curve at half-maximal effect. Particulars: recombinant Clk4, Kinase-Glo ATP depletion luminescence; series mostly up to 66.7 µM. An outline of the steps:
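Luminescent ATP-depletion read-out (Kinase-Glo) after 4.5 h room-temperature reaction of Clk4 (25 nM final) with RS peptide (100 uM) and ATP (1 uM), pH 7.5 Tris buffer with MgCl2 and DTT.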

For experiment [12] the target is unchanged. The experiment can be described thus: qHTS Assay for Inhibitors of CDC-like Kinase 4 (ADP-Glo Assay) (AID 1771). Also: nearly all actives have a fitted effect of over 70% in size. Also: potency is read from the fitted curve at half-maximal effect. The note with it: recombinant CLK4, ADP-Glo luminescence; series mostly up to 80 µM. The method, boiled down: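 25 nM Clk4, 100 uM RS peptide, 1 uM ATP (final); 2 mM MgCl2, 0.5 mM EGTA, 2.5 mM DTT, 0.01% Triton X-100; 1 hr RT. ADP-Glo readout: ATP depletion 45 min, conversion/luciferase 30 min, luminescence.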

For experiment [13] the target is unchanged. The experiment can be described thus: qHTS Assay for Inhibitors of CDC-like Kinase 4 (ADP-FP Assay) (AID 1795). Also: nearly all actives have a fitted effect of over 60% in size. Also: potency is read from the fitted curve at half-maximal effect. Particulars: Transcreener ADP fluorescence polarization; series mostly up to 50 µM. The method, boiled down:
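Kinase activity was measured as ADP production using Transcreener orange tracer (4 nM) and ADP antibody (1 ug/mL) fluorescence polarization, with ADP calculated from a calibration curve. The 1 h reaction contained 6.25 nM Clk4, 1 uM ATP and 100 uM RS peptide at pH 7.5 with Mg2+.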

Experiment [14] deals with Ubiquitin carboxyl-terminal hydrolase 1 (Homo sapiens) (UniProt O94782). Briefly: Inhibitors of USP1/UAF1: Pilot qHTS (AID 504865).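 Also: rhodamine fluorescence freed from ubiquitin-rhodamine substrate followed over time; top concentration of the series differs between compounds; % is scaled to controls: 0 for no effect and ±100 for the full control effect; nearly all actives have a fitted effect of over 35% in size.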 Particulars: purified USP1/UAF1, Ub-rhodamine cleavage fluorescence; series mostly up to 54.9 µM. The method, boiled down:
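Deubiquitinase activity followed as kinetic rhodamine fluorescence release from 150 nM Ub-Rho. 1 nM USP1/UAF1 with compound, after 15 min room-temperature preincubation, in HEPES pH 7.8 buffer containing TCEP, EDTA, BSA and Tween-20.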

The nature of experiment [15]: Primary qHTS for small molecule stabilizers of the endoplasmic reticulum resident proteome: Secreted ER Calcium Modulated Protein (SERCaMP) assay (AID 1508630). Also: % is scaled to controls: 0 for no effect and ±100 for the full control effect. Particulars: SH-SY5Y GLuc-SERCaMP (Gaussia luciferase released on ER calcium loss) secretion, thapsigargin, luminescence; series mostly up to 38.4 µM. The method, boiled down:
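The SH-SY5Y reporter protocol was run at 3 concentrations up to 38.3 uM (primary) or 11 concentrations (follow-up): 16 h compound, 100 nM thapsigargin for 4 h, then extracellular luciferase luminescence.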

The target in experiment [16] is Cytochrome P450 2C19 (Homo sapiens) (UniProt P33261). Briefly: qHTS Assay for Inhibitors and Substrates of Cytochrome P450 2C19 (AID 899). Also: potency is read from the fitted curve at half-maximal effect; nearly all actives have a fitted effect of over 60% in size. Particulars: recombinant CYP2C19, luciferin-H EGE luminescence; series mostly up to 57.1 µM. The method, boiled down:
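In 50mM KPO4, the reaction held 5nM enzyme and KM-level (10uM) Luciferin-H EGE; it ran 60 min at 37C after NADPH regeneration and a 10 min compound preincubation. Luminescence values were scaled to 57uM ketoconazole as complete inhibition.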

The target in experiment [17] is Cytochrome P450 2D6 (Homo sapiens) (UniProt P10635). Briefly: qHTS Assay for Inhibitors and Substrates of Cytochrome P450 2D6 (AID 891). Also: potency is read from the fitted curve at half-maximal effect; nearly all actives have a fitted effect of over 60% in size. Particulars: recombinant CYP2D6, luciferin-ME EGE luminescence; series mostly up to 57.1 µM. An outline of the steps:
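Luminescent read-out of luciferin formed by 5 nM human CYP2D6 demethylating 30 uM Luciferin-ME EGE (Km level) over 60 min at room temperature after NADPH regeneration addition. Data normalized to full inhibition by 1.43 uM quinidine.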

Experiment [18] addresses Cytochrome P450 3A4 (Homo sapiens) (UniProt P08684). The experiment can be described thus: qHTS Assay for Inhibitors and Substrates of Cytochrome P450 3A4 (AID 884). Also: potency is read from the fitted curve at half-maximal effect; nearly all actives have a fitted effect of over 50% in size. The note with it: recombinant CYP3A4, Luciferin-PPXE luminescence; series mostly up to 57.1 µM. The method, boiled down: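 Luminescent readout of luciferin produced by CYP3A4 (20 nM) dealkylation of Luciferin-PPXE, 25 uM (its KM). NADPH-driven reaction ran 60 min at RT after 10 min compound preincubation; data scaled to 57 uM ketoconazole as 100% inhibition.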

Each structure is given as a SMILES string. A number with no mark means an inactive call. Inconclusive results are not listed. Calls of active or inactive are those of the source. Unless noted, calls follow the shape of the dose curve; as a rule, active = well fitted curve in the direction sought with a large enough effect; inconclusive = small, poorly fitted or top-dose-only effect, or another doubt; inactive = no such curve, though single readings can be large; an effect the other way counts as inactive or inconclusive.

Sequence of Glucocorticoid receptor (Homo sapiens) (P04150 whole entry, looked up, the tested form may be a part): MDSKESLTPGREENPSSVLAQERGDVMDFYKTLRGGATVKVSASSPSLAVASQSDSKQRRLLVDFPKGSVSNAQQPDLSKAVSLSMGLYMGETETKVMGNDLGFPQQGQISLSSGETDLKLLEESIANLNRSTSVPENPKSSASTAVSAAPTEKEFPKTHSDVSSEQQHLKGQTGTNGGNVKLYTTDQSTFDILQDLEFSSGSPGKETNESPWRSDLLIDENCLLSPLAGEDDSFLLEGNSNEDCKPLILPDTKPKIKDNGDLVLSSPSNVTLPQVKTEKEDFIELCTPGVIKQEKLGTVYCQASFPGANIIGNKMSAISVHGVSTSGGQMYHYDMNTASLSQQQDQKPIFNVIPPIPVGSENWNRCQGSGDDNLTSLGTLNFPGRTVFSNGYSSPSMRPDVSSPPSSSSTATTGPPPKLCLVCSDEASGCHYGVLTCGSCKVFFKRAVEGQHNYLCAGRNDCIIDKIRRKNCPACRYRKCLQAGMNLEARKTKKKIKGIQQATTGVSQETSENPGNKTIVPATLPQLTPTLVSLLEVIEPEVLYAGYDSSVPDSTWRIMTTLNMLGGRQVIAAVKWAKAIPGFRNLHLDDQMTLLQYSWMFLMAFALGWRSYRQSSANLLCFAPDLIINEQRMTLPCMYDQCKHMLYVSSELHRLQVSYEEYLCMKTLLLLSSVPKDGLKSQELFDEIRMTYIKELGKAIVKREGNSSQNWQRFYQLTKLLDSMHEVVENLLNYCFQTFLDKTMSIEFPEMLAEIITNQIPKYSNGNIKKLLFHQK
Sequence of Cytochrome P450 1A2 (Homo sapiens) (P05177 whole entry, looked up): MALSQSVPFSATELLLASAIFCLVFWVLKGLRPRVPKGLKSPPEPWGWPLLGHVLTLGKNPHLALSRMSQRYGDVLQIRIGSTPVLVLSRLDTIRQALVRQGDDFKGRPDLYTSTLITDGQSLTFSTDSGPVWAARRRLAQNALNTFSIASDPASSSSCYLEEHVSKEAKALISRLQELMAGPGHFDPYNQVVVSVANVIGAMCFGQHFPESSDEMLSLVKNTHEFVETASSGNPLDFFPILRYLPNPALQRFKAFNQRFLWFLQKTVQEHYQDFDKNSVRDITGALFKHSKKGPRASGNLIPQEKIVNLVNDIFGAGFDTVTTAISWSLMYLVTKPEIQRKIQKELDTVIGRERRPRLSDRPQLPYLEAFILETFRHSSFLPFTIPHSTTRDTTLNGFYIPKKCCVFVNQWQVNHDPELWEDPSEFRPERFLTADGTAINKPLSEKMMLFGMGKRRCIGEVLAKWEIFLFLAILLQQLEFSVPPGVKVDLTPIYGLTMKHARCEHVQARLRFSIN
Sequence of Ubiquitin carboxyl-terminal hydrolase 1 (Homo sapiens) (O94782 whole entry, looked up): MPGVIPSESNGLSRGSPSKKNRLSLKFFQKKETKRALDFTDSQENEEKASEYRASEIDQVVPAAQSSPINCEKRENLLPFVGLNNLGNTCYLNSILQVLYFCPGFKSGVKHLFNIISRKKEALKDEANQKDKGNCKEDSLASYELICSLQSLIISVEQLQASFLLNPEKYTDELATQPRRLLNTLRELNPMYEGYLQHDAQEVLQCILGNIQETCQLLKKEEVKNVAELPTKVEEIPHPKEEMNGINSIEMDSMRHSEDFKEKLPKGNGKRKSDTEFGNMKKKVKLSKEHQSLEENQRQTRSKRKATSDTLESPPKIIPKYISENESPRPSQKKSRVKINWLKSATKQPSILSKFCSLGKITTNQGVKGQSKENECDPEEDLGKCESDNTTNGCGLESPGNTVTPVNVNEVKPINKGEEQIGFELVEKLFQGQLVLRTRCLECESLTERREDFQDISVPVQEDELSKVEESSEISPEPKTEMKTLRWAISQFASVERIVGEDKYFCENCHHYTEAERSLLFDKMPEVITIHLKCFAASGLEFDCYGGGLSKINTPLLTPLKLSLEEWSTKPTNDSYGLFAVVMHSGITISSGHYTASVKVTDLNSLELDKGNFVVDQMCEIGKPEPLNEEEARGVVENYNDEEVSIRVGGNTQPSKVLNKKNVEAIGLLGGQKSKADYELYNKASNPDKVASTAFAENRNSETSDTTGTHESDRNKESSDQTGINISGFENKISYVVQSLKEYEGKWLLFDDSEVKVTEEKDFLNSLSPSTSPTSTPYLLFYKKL
Sequence of Lysosomal acid glucosylceramidase (Homo sapiens) (P04062 whole entry, looked up): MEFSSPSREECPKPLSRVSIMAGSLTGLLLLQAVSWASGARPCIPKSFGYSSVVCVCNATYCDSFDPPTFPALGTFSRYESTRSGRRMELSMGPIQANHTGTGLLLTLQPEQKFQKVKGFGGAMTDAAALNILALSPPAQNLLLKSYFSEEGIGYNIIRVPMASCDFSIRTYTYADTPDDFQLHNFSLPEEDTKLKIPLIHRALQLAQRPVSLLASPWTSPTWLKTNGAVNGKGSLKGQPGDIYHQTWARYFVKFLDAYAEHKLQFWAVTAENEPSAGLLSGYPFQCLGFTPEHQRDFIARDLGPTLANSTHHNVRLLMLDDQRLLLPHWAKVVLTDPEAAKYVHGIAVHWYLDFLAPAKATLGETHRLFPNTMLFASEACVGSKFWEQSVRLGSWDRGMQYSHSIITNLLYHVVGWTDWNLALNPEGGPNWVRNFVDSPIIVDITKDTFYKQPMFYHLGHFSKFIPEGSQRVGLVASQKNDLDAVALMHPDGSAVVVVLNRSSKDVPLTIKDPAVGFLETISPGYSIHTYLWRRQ
Sequence of 3',5'-cyclic-AMP phosphodiesterase 4B (Homo sapiens) (Q07343 whole entry, looked up): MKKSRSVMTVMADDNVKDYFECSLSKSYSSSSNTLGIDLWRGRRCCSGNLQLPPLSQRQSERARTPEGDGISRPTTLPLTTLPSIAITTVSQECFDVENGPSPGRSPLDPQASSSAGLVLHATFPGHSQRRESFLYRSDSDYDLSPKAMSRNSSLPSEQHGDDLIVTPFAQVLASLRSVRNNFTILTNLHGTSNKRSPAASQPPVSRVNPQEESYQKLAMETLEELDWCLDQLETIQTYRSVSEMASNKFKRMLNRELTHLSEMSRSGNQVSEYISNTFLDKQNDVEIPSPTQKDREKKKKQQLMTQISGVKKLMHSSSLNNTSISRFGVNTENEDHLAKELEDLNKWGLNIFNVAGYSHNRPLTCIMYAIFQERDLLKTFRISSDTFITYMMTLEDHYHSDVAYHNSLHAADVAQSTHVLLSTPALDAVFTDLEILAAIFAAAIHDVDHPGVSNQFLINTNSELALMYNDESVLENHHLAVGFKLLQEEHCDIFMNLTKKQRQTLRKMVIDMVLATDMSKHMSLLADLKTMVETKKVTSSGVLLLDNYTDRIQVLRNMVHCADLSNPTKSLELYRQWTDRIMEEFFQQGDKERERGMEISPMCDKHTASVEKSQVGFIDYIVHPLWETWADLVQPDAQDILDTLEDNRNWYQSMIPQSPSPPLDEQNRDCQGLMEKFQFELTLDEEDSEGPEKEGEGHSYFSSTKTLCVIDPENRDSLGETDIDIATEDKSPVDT
Sequence of Cytochrome P450 3A4 (Homo sapiens) (P08684 whole entry, looked up): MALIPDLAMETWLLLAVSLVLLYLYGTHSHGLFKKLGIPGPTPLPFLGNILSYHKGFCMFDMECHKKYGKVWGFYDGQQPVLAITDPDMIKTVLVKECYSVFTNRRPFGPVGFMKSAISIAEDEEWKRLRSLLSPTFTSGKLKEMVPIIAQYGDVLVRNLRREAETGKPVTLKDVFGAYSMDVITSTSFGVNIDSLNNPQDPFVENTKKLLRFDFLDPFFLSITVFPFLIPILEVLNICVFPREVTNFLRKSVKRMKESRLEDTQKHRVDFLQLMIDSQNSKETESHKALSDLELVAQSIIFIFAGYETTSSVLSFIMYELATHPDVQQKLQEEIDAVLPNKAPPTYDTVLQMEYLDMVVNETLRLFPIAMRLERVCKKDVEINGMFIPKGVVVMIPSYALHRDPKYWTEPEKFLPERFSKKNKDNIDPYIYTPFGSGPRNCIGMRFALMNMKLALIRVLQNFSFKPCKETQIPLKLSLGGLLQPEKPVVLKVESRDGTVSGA
Sequence of Dual specificity protein kinase CLK4 (Homo sapiens) (Q9HAZ1 whole entry, looked up): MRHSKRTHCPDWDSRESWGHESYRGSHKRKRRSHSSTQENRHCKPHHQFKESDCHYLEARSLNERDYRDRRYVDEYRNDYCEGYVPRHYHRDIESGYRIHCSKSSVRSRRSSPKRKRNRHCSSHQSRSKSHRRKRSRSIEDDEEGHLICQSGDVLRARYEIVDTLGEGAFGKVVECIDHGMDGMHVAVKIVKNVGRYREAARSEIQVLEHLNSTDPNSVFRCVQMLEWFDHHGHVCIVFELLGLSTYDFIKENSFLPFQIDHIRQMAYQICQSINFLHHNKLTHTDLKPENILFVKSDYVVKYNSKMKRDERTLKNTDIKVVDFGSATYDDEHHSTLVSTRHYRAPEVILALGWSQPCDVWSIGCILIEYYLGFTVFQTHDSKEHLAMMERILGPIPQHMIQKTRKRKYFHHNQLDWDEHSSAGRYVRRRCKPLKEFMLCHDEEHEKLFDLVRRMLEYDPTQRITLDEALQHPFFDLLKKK
Sequence of Cytochrome P450 2C19 (Homo sapiens) (P33261 whole entry, looked up): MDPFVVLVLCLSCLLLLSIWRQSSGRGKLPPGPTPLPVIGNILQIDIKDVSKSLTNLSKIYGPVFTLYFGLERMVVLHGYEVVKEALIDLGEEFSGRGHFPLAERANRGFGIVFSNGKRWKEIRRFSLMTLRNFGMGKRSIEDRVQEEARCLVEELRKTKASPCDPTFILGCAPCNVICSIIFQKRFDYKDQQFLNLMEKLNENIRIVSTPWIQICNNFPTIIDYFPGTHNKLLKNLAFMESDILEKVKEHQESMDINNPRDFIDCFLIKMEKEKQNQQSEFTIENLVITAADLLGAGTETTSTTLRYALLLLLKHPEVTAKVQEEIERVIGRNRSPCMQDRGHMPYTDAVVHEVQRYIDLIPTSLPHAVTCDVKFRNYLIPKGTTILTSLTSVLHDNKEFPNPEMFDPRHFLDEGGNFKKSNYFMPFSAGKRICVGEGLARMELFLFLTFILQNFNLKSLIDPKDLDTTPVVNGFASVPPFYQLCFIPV

With `Cc1noc(C)c1-c1nccc(N(C)Cc2ccco2)n1`, the Potency is over 11.4 µM in experiment [1], 2 µM (active) in [3], over 46 µM in [6] and over 46 µM in experiment [7]. In addition, the activity change, negative = inhibition in experiment [2] was 6.47%; in experiment [4] it was -3.01%. In [5], the activity, negative = inhibition was 3.88%. The Potency entry in experiment [8], in experiment [9], in [10], in experiment [11], in experiment [12] and in experiment [13] was “inactive” throughout. For the same compound, in [14], the Potency result was “inactive”. Besides, in experiment [15], the result was inactive.

For `O=c1cnc2cnc(Nc3ccccc3)nc2n1CCc1ccccc1`, the Potency is over 11.4 µM in [1]; 3.16 µM (active) in experiment [3]; over 9.22 µM in experiment [6]; over 46 µM in experiment [7]; 2.51 µM (active) in experiment [9]; 2 µM (active) in experiment [16]. In addition, the Potency is 199 nM (active) in experiment [11], 316 nM (active) in experiment [12] and 89.1 nM (active) in [13]. In addition, the activity change, negative = inhibition is -13.5% in [2] and 9.72% in experiment [4]. Also, the activity, negative = inhibition in experiment [5] is -12.1%. Further, the Potency result in [8] and in experiment [14] was “inactive” in each case. For the same compound, the result in experiment [15] was inactive.

Consider `CN(C)Cc1ccccc1-c1nc(NC2CC2)c2ccccc2n1`, for which the Potency is over 11.4 µM in [1]; 5.01 µM (active) in experiment [3]; over 46 µM in experiment [6]; over 46 µM in experiment [7]; 3.98 µM (active) in experiment [17]. Moreover, the activity change, negative = inhibition in experiment [2] was 1.1%; in experiment [4] it was -22.4%. Also, the activity, negative = inhibition in experiment [5] is 7.64%. In addition, the Potency entry in [8], in experiment [10], in [11], in [12], in [13] and in [14] was “inactive” in each case. The result in [15] was inactive.

Take `COc1ccc(-n2c(=O)c(-c3cccc(F)c3)nc3cncnc32)cc1`: the Potency was over 11.4 µM in experiment [1], 3.98 µM (active) in experiment [3], over 9.22 µM in experiment [6] and over 46 µM in [7]. Besides, the values for the activity change, negative = inhibition in experiment [2] and in experiment [4] were -4.56% and 7.82%, respectively. Also, the activity, negative = inhibition in [5] was -17.1%. The Potency result in experiment [8], in experiment [9], in experiment [10], in [11], in experiment [12] and in experiment [13] was “inactive” each time. In addition, the Potency entry in [14] is “inactive”. Also, the outcome in [15] was inactive.

As for `Cc1cnc(CNc2ncncc2-c2ccccc2Cl)cn1`, the Potency in experiment [1] was over 11.4 µM; in experiment [3] it was 15.8 µM (active); in experiment [6], over 46 µM; in experiment [7], over 46 µM. The results for the activity change, negative = inhibition in experiment [2] and in experiment [4] were -2.38% and 13.7%, respectively. In experiment [5], the activity, negative = inhibition is -0.675%. Also, the Potency entry in [8], in experiment [9], in [10], in [11], in [12] and in experiment [13] was “inactive” throughout. Moreover, in experiment [14], the Potency result was “inactive”. The outcome in experiment [15] was inactive.

As for `CS(=O)(=O)Nc1cccc(-c2cncnc2NCc2ccccc2)c1`, the Potency in [1] is over 11.4 µM; in experiment [3], 25.1 µM (active); in experiment [6], over 46 µM; in experiment [7] it was over 46 µM; in experiment [18] it was 631 nM (active). Further, the activity change, negative = inhibition was -1.31% in experiment [2] and 3.36% in experiment [4]. Further, the activity, negative = inhibition in experiment [5] was -2.08%. The Potency entry in [8], in [10], in experiment [11], in experiment [12], in [13] and in experiment [14] was “inactive” in each case. In addition, the result in experiment [15] was inactive.

For the origin of these results see PubChem BioAssay (NCATS).
